Calls of active or inactive are those of the source.
Tests used:
[1] = test system: Plasmodium falciparum Sir2 (PF13_0152, Sir2A); test: pfSir2 binders on small-molecule microarrays, primary screen, biochemical, small-molecule microarray, 635 nm fluorescence (AID 1098); details: small-molecule microarray binding, fluorescence 635 nm; higher = more signal;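 note: score merges spot fluorescence intensity with its signal-to-noise ratio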
[2] = small-molecule microarray binders of probe aDKK1, primary screen, biochemical, biotinylated probe, 635/667 nm fluorescence (AID 1099); details: higher = more signal;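 note: score merges 667nm spot fluorescence with signal to noise across triplicate slides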
[3] = small-molecule microarray binders of probe aCHRDL2, primary screen, biochemical, biotinylated probe, 635/667 nm fluorescence (AID 1100); details: higher = more signal
[4] = splicing luciferase reporter signal modulators, primary screen, spliceosome inhibition project, cell-based, HEK293, splice +/- reporter (AID 1101); details: luminescence, 24 h, higher = more signal, called active from +8 up or from −8 down;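 note: HEK293 cells carrying a splicing-competent luciferase reporter gene; test concentration not given here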
[5] = target: Fibroblast growth factor 10 (Homo sapiens) (UniProt O15520); test: FGF10 binders on small-molecule microarrays, primary screen, biochemical, small-molecule microarray, 635 nm fluorescence (AID 1102); details: FGF10 binding, fluorescence 635 nm, higher = more signal
Chain of Fibroblast growth factor 10 (Homo sapiens) (O15520 whole entry, looked up): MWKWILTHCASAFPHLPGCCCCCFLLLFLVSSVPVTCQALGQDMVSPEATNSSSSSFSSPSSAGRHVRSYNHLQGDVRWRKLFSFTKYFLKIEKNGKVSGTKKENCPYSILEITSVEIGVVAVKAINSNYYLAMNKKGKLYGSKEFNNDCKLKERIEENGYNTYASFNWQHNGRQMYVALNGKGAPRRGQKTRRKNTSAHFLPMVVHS

[6] = test system: glycogen synthase kinase-3 (GSK3A per assay name; protocol says GSK3B); test: GSK3 binders on small-molecule microarrays, primary screen, biochemical, small-molecule microarray, 635 nm fluorescence, GSK3A (AID 1103); details: small-molecule microarray binding, fluorescence 635 nm; higher = more signal; note: the record names both GSK3A and GSK3B
[7] = target: Epidermal growth factor receptor (Homo sapiens) (UniProt P00533); test: EGFR binders on small-molecule microarrays, primary screen, biochemical, small-molecule microarray, 635 nm fluorescence (AID 1104); details: EGFR binding, higher = more signal;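 note: score merges 667 nm emission intensity with spot signal to noise over triplicate slides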
Chain of Epidermal growth factor receptor (Homo sapiens) (P00533 whole entry, looked up): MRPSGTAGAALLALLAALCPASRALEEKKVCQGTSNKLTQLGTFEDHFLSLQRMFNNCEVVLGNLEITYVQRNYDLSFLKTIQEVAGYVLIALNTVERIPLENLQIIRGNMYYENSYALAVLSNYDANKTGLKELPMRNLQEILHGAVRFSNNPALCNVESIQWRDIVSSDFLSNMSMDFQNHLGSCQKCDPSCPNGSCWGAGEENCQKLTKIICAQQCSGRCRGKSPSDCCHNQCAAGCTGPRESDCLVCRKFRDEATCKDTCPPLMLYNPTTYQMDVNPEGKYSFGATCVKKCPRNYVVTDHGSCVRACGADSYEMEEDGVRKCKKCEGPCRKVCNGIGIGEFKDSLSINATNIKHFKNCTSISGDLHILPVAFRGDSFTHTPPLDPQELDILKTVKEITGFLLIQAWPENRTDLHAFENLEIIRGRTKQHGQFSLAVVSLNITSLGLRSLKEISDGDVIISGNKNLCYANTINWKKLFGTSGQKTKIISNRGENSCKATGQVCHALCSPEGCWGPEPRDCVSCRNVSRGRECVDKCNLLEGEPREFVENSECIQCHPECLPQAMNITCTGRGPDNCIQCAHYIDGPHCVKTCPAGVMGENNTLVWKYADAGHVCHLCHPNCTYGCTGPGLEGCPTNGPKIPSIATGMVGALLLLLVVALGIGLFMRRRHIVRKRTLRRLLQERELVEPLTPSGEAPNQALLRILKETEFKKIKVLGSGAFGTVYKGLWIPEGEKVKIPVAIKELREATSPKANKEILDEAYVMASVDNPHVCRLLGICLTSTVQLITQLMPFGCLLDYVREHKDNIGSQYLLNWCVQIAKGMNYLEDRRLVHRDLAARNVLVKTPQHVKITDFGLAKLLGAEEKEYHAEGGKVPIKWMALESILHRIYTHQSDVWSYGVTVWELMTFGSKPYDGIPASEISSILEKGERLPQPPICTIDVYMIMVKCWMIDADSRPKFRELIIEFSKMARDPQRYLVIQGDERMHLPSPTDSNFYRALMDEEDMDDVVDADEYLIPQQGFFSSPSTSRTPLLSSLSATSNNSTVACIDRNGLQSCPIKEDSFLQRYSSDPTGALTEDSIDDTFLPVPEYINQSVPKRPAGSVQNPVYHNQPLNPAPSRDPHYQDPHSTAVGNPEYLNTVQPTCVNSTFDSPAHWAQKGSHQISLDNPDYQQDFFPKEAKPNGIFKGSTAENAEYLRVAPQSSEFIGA

[8] = target: Follistatin-related protein 3 (Homo sapiens) (UniProt O95633); test: FSTL3 binders on small-molecule microarrays, primary screen, biochemical, small-molecule microarray, 635 nm fluorescence (AID 1105); details: FSTL3 binding, higher = more signal;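 note: score merges emission near 667 nm and signal to noise per printed spot across three slides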
Chain of Follistatin-related protein 3 (Homo sapiens) (O95633 whole entry, looked up): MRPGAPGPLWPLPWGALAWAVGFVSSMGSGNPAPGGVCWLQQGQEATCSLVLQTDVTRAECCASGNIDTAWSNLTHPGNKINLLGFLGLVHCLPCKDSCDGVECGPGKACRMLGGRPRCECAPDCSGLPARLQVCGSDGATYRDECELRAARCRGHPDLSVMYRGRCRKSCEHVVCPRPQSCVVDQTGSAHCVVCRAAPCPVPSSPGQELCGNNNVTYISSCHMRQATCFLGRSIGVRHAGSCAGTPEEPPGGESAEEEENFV

[9] = target: Dickkopf-related protein 1 (Homo sapiens) (UniProt O94907); test: DKK1 binders on small-molecule microarrays, primary screen, biochemical, small-molecule microarray, 635 nm fluorescence scan (AID 1106); details: DKK1 binding, higher = more signal;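 note: score merges emission near 667 nm with signal to noise over three replicate slides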
Chain of Dickkopf-related protein 1 (Homo sapiens) (O94907 whole entry, looked up): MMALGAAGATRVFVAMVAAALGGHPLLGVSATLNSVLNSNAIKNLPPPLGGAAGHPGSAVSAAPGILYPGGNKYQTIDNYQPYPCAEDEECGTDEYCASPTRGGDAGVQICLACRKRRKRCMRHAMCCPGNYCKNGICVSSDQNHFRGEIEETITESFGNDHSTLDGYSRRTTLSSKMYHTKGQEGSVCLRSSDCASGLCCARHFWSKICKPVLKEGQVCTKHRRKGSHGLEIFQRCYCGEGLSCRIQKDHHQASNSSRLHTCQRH

[10] = test system: Inhibin beta A chain (activin A); test: INHBA (activin A) binders on microarrays, primary screen, biochemical, small-molecule microarray, 635 nm fluorescence scan (AID 1107); details: small-molecule microarray binding, higher = more signal;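 note: mouse activin A protein probed at 4.33 µg/mL on printed slides; score merges bound-protein fluorescence near 667 nm with spot signal-to-noise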
[11] = test system: Human papillomavirus type 1a protein E7 (residues 44-93); test: HPV1a E7 fragment binders on microarrays, primary screen, biochemical, small-molecule microarray, residues 44-93, 635 nm fluorescence (AID 1108); details: small-molecule microarray binding, fluorescence 635 nm; higher = more signal;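 note: E7 fragment applied at 1 µg/mL in TBST for 1 h at 4 C; score combines spot fluorescence with its signal to noise ratio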
[12] = modulators of HCV replicon luciferase signal, primary screen, HCV replication inhibitor project, Huh7 cells, luciferase reporter (AID 1109); details: 48 h, higher = more signal;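 note: huh7 hepatoma cells harbouring a luciferase neomycin HCV replicon reporter; luciferase luminescence as measure of HCV replicon replication; test concentration not given here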
[13] = target: Left-right determination factor 2 (Homo sapiens) (UniProt O00292); test: LEFTY2 binders on small-molecule microarrays, primary screen, biochemical, small-molecule microarray, 635 nm fluorescence scan (AID 1110); details: LEFTY2 binding, higher = more signal
Chain of Left-right determination factor 2 (Homo sapiens) (O00292 whole entry, looked up): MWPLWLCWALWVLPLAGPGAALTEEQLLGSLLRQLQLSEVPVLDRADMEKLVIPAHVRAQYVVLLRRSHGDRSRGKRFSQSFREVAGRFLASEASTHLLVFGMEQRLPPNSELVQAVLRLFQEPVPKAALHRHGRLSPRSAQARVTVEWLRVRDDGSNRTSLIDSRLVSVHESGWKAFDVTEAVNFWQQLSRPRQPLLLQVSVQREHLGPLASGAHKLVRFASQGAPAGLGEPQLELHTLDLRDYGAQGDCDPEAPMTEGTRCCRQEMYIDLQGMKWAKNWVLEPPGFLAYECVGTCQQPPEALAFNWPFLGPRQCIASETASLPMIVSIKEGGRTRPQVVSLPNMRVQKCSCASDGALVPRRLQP

[14] = target: Calmodulin-1 (Homo sapiens) (UniProt P0DP23); test: CALM1 binders on microarrays, EGTA buffer, profiling panel, biochemical, small-molecule microarray, Cy5-labelled CALM1 (AID 1111); details: Cy5-CALM1 binding fluorescence, higher = more signal;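 note: labelled calmodulin applied in Tris saline Tween buffer holding calcium plus EGTA and DTT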
[15] = target: Calmodulin-1 (Homo sapiens) (UniProt P0DP23); test: calcium-bound CALM1 binders on microarrays, profiling panel, artefact control for SMM control-protein annotation, biochemical, small-molecule microarray, Cy5-labelled CALM1, plus calcium (AID 1112); details: Cy5-CALM1 binding fluorescence, higher = more signal;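 note: score merges spot fluorescence with signal to noise from triplicate slides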
[16] = small-molecule microarray binders of probe aWnt5a, primary screen, biochemical, biotinylated probe, 635/667 nm fluorescence (AID 1113); details: higher = more signal;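 note: score merges 667 nm fluorescence intensity with signal-to-noise per printed feature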
[17] = small-molecule microarray binders of probe aShh, primary screen, biochemical, biotinylated probe, 635/667 nm fluorescence (AID 1114); details: higher = more signal;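 note: probe is biotin-labelled aShh protein from a stem cell growth factor screen; measures binding of labelled protein to compounds printed on the slide; score merges feature fluorescence at 667 nm with signal-to-noise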
[18] = small-molecule microarray binders of probe aNog, primary screen, biochemical, biotinylated probe, 635/667 nm fluorescence (AID 1115); details: higher = more signal;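 note: probe is biotinylated aNog protein used at 0.15 µg/mL for 1 h at 4 C; z-score combines 667 nm fluorescence of each spot with its signal to noise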
[19] = target: Torsin-1A-interacting protein 1 (Homo sapiens) (UniProt Q5JTV8); test: LAP1 binders from COS7 cell lysate, primary screen, small-molecule microarray, 635/667 nm fluorescence (AID 1116); details: COS7-hLAP1 lysate binding, 635 nm fluorescence, higher = more signal
Chain of Torsin-1A-interacting protein 1 (Homo sapiens) (Q5JTV8 whole entry, looked up): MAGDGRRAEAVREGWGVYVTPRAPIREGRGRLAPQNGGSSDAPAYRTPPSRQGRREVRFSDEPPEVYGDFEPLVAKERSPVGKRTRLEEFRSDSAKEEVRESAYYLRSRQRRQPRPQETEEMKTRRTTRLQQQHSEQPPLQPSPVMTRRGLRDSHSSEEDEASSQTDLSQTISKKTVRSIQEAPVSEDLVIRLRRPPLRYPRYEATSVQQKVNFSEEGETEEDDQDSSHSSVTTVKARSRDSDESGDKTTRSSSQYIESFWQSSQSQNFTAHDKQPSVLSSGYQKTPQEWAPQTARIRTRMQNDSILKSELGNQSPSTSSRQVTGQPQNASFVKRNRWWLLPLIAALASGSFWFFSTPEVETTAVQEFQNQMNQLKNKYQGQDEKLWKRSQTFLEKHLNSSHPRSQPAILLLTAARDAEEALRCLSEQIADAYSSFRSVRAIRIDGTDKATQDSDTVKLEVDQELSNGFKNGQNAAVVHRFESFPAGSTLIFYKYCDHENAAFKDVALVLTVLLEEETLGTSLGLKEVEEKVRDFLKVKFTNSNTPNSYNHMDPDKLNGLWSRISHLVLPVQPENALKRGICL

[20] = target: Alpha-bungarotoxin (Bungarus multicinctus) (UniProt P60615); test: alpha-bungarotoxin binders on microarray, profiling panel, artefact control for SMM control protein annotation, biochemical, small-molecule microarray, Alexa647 label, 635/667 nm fluorescence (AID 1117); details: alpha-BTX-A647 binding fluorescence, higher = more signal
Chain of Alpha-bungarotoxin (Bungarus multicinctus) (P60615 whole entry, looked up): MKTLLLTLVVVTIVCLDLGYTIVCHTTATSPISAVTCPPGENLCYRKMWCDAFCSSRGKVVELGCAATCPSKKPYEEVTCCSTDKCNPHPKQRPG

Row | SMILES | composite z-score [1] | composite z-score [2] | composite z-score [3] | z-score [4] | composite z-score [5] | composite z-score [6] | composite z-score [7] | composite z-score [8] | composite z-score [9] | composite z-score [10] | composite z-score [11] | z-score [12] | composite z-score [13] | composite z-score [14] | composite z-score [15] | composite z-score [16] | composite z-score [17] | composite z-score [18] | composite z-score [19] | composite z-score [20]
1 | C[N+](C)(C)CCCC[C@@H]1NC(=O)[C@H]2C[C@@H](C(=O)NCCCCCCNC(=O)CS)[C@@H](c3cccc(OCCO)c3)N2C1=O | 0.726 | -0.0575 | 0.861 | -0.213 (inactive) | -0.85 | -0.805 | -1.06 | -0.994 | -0.602 | -0.57 | -1.51 | -0.242 | -1.55 | -0.149 | 0.105 | -0.202 | -0.17 | -0.175 | -0.933 | -1.06
2 | CO[C@H]1O[C@H](CO)[C@@H](OC(=O)Nc2cccc(F)c2)[C@H](OC(=O)Nc2ccccc2)[C@@H]1OC(=O)Nc1ccccc1 | 0.931 | 0.433 | 0.824 | -1.24 (inactive) | 1.35 | 1.28 | 0.397 | 1.2 | -0.259 | 0.489 | 1.26 | -3.23 | 0.071 | 0.471 | -0.365 | 0.0257 | 0.365 | 0.883 | 0.642 | 0.0941
3 | COC(=O)[C@@]1(Cc2ccc(F)cc2)[C@H]2c3cc(C(=O)N(C)C)n(Cc4ccccc4)c3C[C@H]2CN1C(=O)c1ccccc1 | 1.18 | 1.06 | 0.971 | -0.376 (inactive) | 0.483 | -0.159 | -0.22 | 0.827 | -0.251 | 0.766 | 1.35 | 0.185 | -0.496 | 1.11 | 0.363 | -0.0977 | 1.17 | 1.59 | -0.3 | 2.56
4 | C[N+](C)(C)CCCCCCNC(=O)[C@@H]1C[C@@H]2C(=O)N[C@@H](Cc3ccccc3)C(=O)N2[C@@H]1c1cccc(OCCO)c1 | 1.63 | -0.147 | 0.376 | -0.189 (inactive) | 0.72 | 0.216 | -0.0586 | 1.32 | 1.02 | 0.615 | 0.44 | 0.137 | 0.542 | -0.637 | -0.792 | -0.107 | -0.0813 | -0.364 | 1.22 | 1.24
5 | CC1(C)C2C=C(C(O)C3C=CC4C(=O)NC(=O)C4N3Nc3ccc(Cl)cc3Cl)C[C@@H]1C2 (stereo not given in full) | 0.213 | 1.05 | 1.16 | 2.5 (inactive) | 0.808 | 0.0644 | 0.27 | 0.745 | -0.214 | 1.08 | 0.772 | -1.45 | -0.0061 | 2.35 | 1.01 | -0.006 | 0.275 | 0.503 | 1.27 | 1.31
6 | CC(C)C(O)C1C=CC2C(=O)N(c3ccccc3)C(=O)C2N1Nc1ccc([N+](=O)[O-])cc1 (stereo not given) | 0.0242 | 0.814 | 0.761 | 0.735 (inactive) | 0.635 | 0.368 | -0.0978 | 0.29 | -0.467 | 0.85 | 1.2 | 0.285 | -0.217 | 0.594 | 0.308 | 0.261 | 0.0358 | 0.202 | 1.34 | 0.801
7 | COC(=O)c1c(CC[C@@H](CO)NC(=O)NCCn2cc(C3(O)CCCC3)nn2)oc(C(C)=O)c1C(=O)OC | 0.546 | -0.147 | -0.26 | -0.152 (inactive) | -0.0339 | -0.0275 | 0.218 | -0.234 | 0.0587 | 0.129 | -0.0133 | -0.674 | -0.0138 | -0.19 | -0.732 | -0.169 | -0.195 | -0.158 | 0.331 | 0.139
8 | CCOC(=O)C[C@H]1[C@H](OC(=O)c2ccc(C(=O)c3ccccc3)cc2)[C@@H](NC(=O)CC(C)C)c2cc(OCCCO)ccc2N1C(=O)c1ccc2ccccc2n1 | 0.366 | -0.0449 | -0.399 | -0.202 (inactive) | 0.811 | 1.25 | 0.373 | 1.41 | 1.09 | 0.241 | 1.15 | -1.22 | 0.592 | 0.711 | -0.297 | -0.0704 | -0.0793 | -0.318 | 0.547 | 0.719
9 | COc1ccc(C#Cc2ccc3c(c2)[C@]2(C(=O)N3)[C@H](c3ccccc3OCCO)N3[C@H](c4ccccc4)[C@H](c4ccccc4)OC(=O)[C@H]3[C@@H]2C(=O)Nc2nc3ccccc3s2)cc1 | 1.64 | -0.0008 | -0.197 | -1.11 (inactive) | 1.09 | 1.31 | 0.589 | 1.27 | 0.62 | 0.322 | 1.35 | -2.83 | 0.464 | 0.844 | -0.104 | -0.128 | -0.0556 | 1.76 | 0.307 | 1.62
10 | CCCC[C@@H]1C[C@H]1[C@@H](NC(=O)c1ccco1)c1ccc(-c2ccccc2)cc1 | -0.338 | 0.189 | 0.272 | -1.61 (inactive) | 0.222 | 0.118 | -0.0501 | -0.0483 | -0.426 | 0.39 | 0.114 | -0.971 | 0.0023 | -0.179 | 0.0765 | 0.0916 | 0.104 | 0.376 | 0.425 | 0.0932
11 | CCOC(=O)C[C@H]1[C@H](OC(=O)c2cc3ccccc3oc2=O)[C@@H](NC(=O)c2ccccc2)c2cc(OCCCO)ccc2N1C(=O)c1ccc2ccccc2n1 | 0.485 | -0.128 | -0.446 | 0.0189 (inactive) | 0.72 | 0.228 | 0.536 | 1.11 | 0.425 | 0.344 | 0.55 | -0.765 | 0.782 | 0.183 | -0.505 | -0.0758 | -0.237 | -0.242 | 0.79 | 0.137
12 | COc1ccc(C(=O)Nc2ccc(CN3C(=O)[C@]4(O[C@H](CCO)[C@@H]([Si](C)(C)c5ccc(OC)cc5)[C@@H]4C)c4ccccc43)cc2)cc1 | 1.21 | -0.122 | 0.326 | -3.38 (inactive) | 0.708 | 0.762 | 0.231 | 1.02 | 0.241 | 1.3 | 1 | -5.09 | 0.202 | 0.564 | -0.314 | 0.026 | 0.014 | -0.226 | 0.432 | 0.509
